# Source: PubChem BioAssay (NCATS)
# Inconclusive results are not listed. Entries that show only a call come without a potency. A number with no mark means an inactive call. The source made the active and inactive calls. The call rests on the fitted dose curve; in most records, active means well fitted curve in the direction sought with a large enough effect; inconclusive means small, poorly fitted or top-dose-only effect, or another doubt; inactive means no such curve, though single readings can be large; an effect the other way counts as inactive or inconclusive.
# What was measured:
# [1] = molecular target: Aldehyde dehydrogenase, mitochondrial (Homo sapiens) (UniProt P05091); test: qHTS for Inhibitors of the Aldehyde Dehydrogenase Family (ALDH2) Primary screen (AID 2061308); details: ALDH2 enzyme inhibition qHTS, 1536-well; series mostly up to 56 µM; further: nearly all actives have a fitted effect of over 55% in size
# [2] = molecular target: Retinaldehyde dehydrogenase 3 (Homo sapiens) (UniProt P47895); test: qHTS for Inhibitors of the Aldehyde Dehydrogenase Family (ALDH1A3) Primary screen (AID 2061315); details: ALDH inhibition qHTS; series mostly up to 56 µM
# [3] = molecular target: Retinal dehydrogenase 2 (Homo sapiens) (UniProt O94788); test: qHTS for Inhibitors of the Aldehyde Dehydrogenase Family (ALDH1A2) Confirmation screens (AID 2061314); details: ALDH1A2 enzyme inhibition qHTS confirmation; series mostly up to 45.9 µM; further: nearly all actives have a fitted effect of over 65% in size
# [4] = molecular target: Aldehyde dehydrogenase 1A1 (Homo sapiens) (UniProt P00352); test: qHTS for Inhibitors of the Aldehyde Dehydrogenase Family (ALDH1A1) Confirmatory screens (AID 2061316); details: ALDH inhibition qHTS; series mostly up to 47.3 µM; further: nearly all actives have a fitted effect of over 65% in size
smiles,measurement,setting,value
Cc1cc(N[S+](=O)([O-])c2ccc(NC(=O)Cc3ccc(F)c(C)c3)cc2)no1,Potency,[1],inactive
same,Potency,[2],inactive
O=C1CCCC2=C1C(c1ccccc1)N=C(Nc1nc3ccccc3o1)N2 (centres undefined),Potency,[1],inactive
same,Potency,[3],inactive
same,Potency,[2],inactive
same,Potency,[4],inactive
Cc1ccc(-c2cc(C(=O)Nc3ccn[nH]3)c3ccccc3n2)cc1C,Potency,[1],inactive
same,Potency,[2],inactive
COc1ccc(C2=Nn3c(nnc3-c3ccccc3F)SC2)cc1OC,Potency,[1],inactive
same,Potency,[2],inactive
c1ccc2c(Nc3ccn[nH]3)nc(-c3ccncc3)nc2c1,Potency,[1],inactive
same,Potency,[2],inactive
Cn1nnnc1Sc1ncnc2scc(-c3ccc(Cl)cc3)c12,Potency,[1],inactive
same,Potency,[2],inactive
COc1cc(O)c(C(CC(=O)N2CCOCC2)c2ccc(OC)c(OC)c2)c(OC)c1 (centres undefined),Potency,[1],inactive
same,Potency,[2],inactive
CC(C)Nc1oc(-c2cccc3ccccc23)nc1C#N,Potency,[1],inactive
same,Potency,[2],inactive
O=C(O)c1ccc2c(c1)C(=O)N([C@H](Cc1ccc3ccccc3c1)C(=O)O)C2=O,Potency,[1],inactive
same,Potency,[2],inactive
Cc1ccccc1-c1ccc(=O)n(CC(=O)NCCc2ccccc2)n1,Potency,[1],inactive
same,Potency,[2],inactive
Cc1cnc(-c2ccccc2C(C)C)nc1NCC1CCN(c2cccnc2)C1 (centres undefined),Potency,[1],inactive
same,Potency,[2],inactive
Cc1cc(NC(=S)N2CCN(c3cccc(C(F)(F)F)c3)CC2)nc2ccccc12,Potency,[1],inactive
same,Potency,[2],inactive
Cc1cccc(CNc2ccnc(-c3cc(C(F)(F)F)cc(C(F)(F)F)c3)n2)c1,Potency,[1],inactive
same,Potency,[2],inactive
Cc1cc2c(s1)c1cnn(Cc3cccc(Cl)c3F)c(=O)c1n2C,Potency,[1],inactive
same,Potency,[2],inactive
Cc1ccc(OCCn2c(CCNC(=O)N3CCCCC3)nc3ccccc32)cc1,Potency,[1],inactive
same,Potency,[2],inactive
COc1cccc(C2=Nn3c(nnc3-c3cccc(OC)c3OC)SC2)c1,Potency,[1],inactive
same,Potency,[2],inactive
O=C(O)CCCCCNC(=O)CSc1nnc(-c2ccc([S+](=O)([O-])N3CCCC3)cc2)n1-c1ccccc1,Potency,[1],inactive
same,Potency,[2],inactive
COC1CC(O[C@H]2CC[C@@]3(C)C(=CC[C@]4(O)C3[C@H](OC(C)=O)[C@@H](OC(=O)c3ccccc3)[C@]3(C)[C@@H](C(C)=O)CC[C@@]34O)C2)OC(C)C1OC1CC(OC)C(OC2CC(OC)C(OC3OC(C)C(OC4OC(CO)C(O)C(O)C4O)C(OC)C3O)C(C)O2)C(C)O1 (some centres undefined),"activity change, negative = inhibition",[1],8.46% [at 11.2 µM]
same,"activity change, negative = inhibition",[2],2.23% [at 11.2 µM]
O=C(Nc1ccccn1)c1sc2ccc([N+](=O)[O-])cc2c1Cl,Potency,[1],inactive
same,Potency,[2],inactive
COc1ccccc1NC(=O)c1cc(-c2ccc(C)c(C)c2)nc2ccccc12,Potency,[1],inactive
same,Potency,[2],inactive
Cn1c2cc(B(O)O)sc2c2cnn(Cc3ccccc3F)c(=O)c21,Potency,[1],inactive
same,Potency,[2],inactive
COc1cc(-c2ccc3ncnc(NCC4CCCO4)c3c2)cc(OC)c1OC (centres undefined),Potency,[1],inactive
same,Potency,[2],inactive
Nc1ncnc2c1C(c1ccccc1)c1c(ccc3ccccc13)O2 (centres undefined),Potency,[1],inactive
same,Potency,[2],inactive
FC(F)(F)c1ccc(-c2nc(NCc3ccc(-c4cccnc4)cc3)c3ccccc3n2)cc1,Potency,[1],inactive
same,Potency,[2],inactive
O=S(=O)(c1ccc2c(c1)OCCO2)N1CCN(S(=O)(=O)c2ccc(Br)cc2F)CC1,Potency,[1],inactive
same,Potency,[2],inactive
Cc1ccc(S(=O)(=O)Nc2ccc(Br)cc2C(=O)Nc2nc(-c3ccccc3)cs2)cc1,Potency,[1],inactive
same,Potency,[2],inactive
C=CCNc1oc(-c2cccnc2)nc1C#N,Potency,[1],inactive
same,Potency,[2],inactive
O=C(O)c1ccc(S(=O)(=O)N[C@H](Cc2ccc([N+](=O)[O-])cc2)C(=O)O)cc1,Potency,[1],inactive
same,Potency,[2],inactive
CC(=O)N1CCCc2cc(S(=O)(=O)Nc3ccc(C)c(C)c3)ccc21,Potency,[1],inactive
same,Potency,[2],inactive
O=C(NCCc1nc2ccccc2n1CCOc1ccccc1F)C1CCCCC1,Potency,[1],inactive
same,Potency,[2],inactive
Cn1ccc2cc(-c3ccc4ncnc(NCc5ccc6c(c5)OCO6)c4c3)ccc21,Potency,[1],inactive
same,Potency,[2],inactive
O=C1CCc2cc(Cl)c(S(=O)(=O)Nc3ccc(Cl)c(Cl)c3)cc2N1,Potency,[1],inactive
same,Potency,[2],inactive
O=S(=O)(c1ccc(F)cc1)N1CCN(S(=O)(=O)c2ccc3c(c2)OCCO3)CC1,Potency,[1],inactive
same,Potency,[2],inactive
COC(=O)c1cccc(-c2noc(-c3ccccc3F)n2)c1,Potency,[1],inactive
same,Potency,[2],inactive
Cc1cc2c(s1)c1cnn(Cc3ccccc3Br)c(=O)c1n2C,Potency,[1],inactive
same,Potency,[2],inactive
O=[S+]([O-])(Nc1cnc2ccccc2c1)c1ccc(NCc2ccc(Cl)cc2O)cc1,Potency,[1],inactive
same,Potency,[2],inactive
CC(=O)Nc1cccc(S(=O)(=O)N2CCN(S(=O)(=O)c3c(F)cccc3F)CC2)c1,Potency,[1],inactive
same,Potency,[2],inactive
O=C(Nc1ccc(S(=O)(=O)Nc2nccs2)cc1)c1cc(-c2ccccc2)nc2ccccc12,Potency,[1],inactive
same,Potency,[2],inactive
Cc1cc(C)c(C)c(S(=O)(=O)N2CCN(S(=O)(=O)c3ccc4c(c3)OCCO4)CC2)c1C,Potency,[1],inactive
same,Potency,[2],inactive
O=C1CCCC2=C1C(c1[nH]ncc1Cl)N=C(Nc1nc3cccc(Cl)c3o1)N2 (centres undefined),Potency,[1],inactive
same,Potency,[2],inactive
COc1ccc(Cn2ncc3c4sc(C)cc4n(C)c3c2=O)cc1,Potency,[1],inactive
same,Potency,[2],inactive
COc1ccc(C2Nc3ccccc3C(=O)N2Cc2ccco2)cc1COc1c(C(C)C)cccc1C(C)C (centres undefined),Potency,[1],inactive
same,Potency,[2],inactive
CCc1ccc(NC(=O)C(=O)NNC(=O)Cc2ccc(Cl)c(Cl)c2)cc1,Potency,[1],inactive
same,Potency,[2],inactive
O=C1c2ccccc2C(=O)N1c1cccc2cnccc12,Potency,[1],inactive
same,Potency,[2],inactive
O=C(NCCCCN1CCN(c2cccc(Cl)c2Cl)CC1)c1cc2ccccc2s1,Potency,[1],inactive
same,Potency,[2],inactive
COc1ccccc1-c1ccc(=O)n(CC(=O)NCCc2ccccc2)n1,Potency,[1],inactive
same,Potency,[2],inactive
CCCCN(C)C(=O)Cn1nc(-c2ccccc2C)ccc1=O,Potency,[1],inactive
same,Potency,[2],inactive
COc1ccc(N2Cc3cccc(C(=O)O)c3C2=O)cc1OC,Potency,[1],inactive
same,Potency,[2],inactive
COc1cc(O)c(C(CC(=O)N2CCC(c3ccccc3)CC2)c2ccc(OC)c(OC)c2)c(OC)c1 (centres undefined),Potency,[1],inactive
same,Potency,[2],inactive
Cc1ccc(NC(=O)CN2C(=O)N/C(=C\c3cccn3-c3cccc(-c4nn[nH]n4)c3)C2=O)cc1,Potency,[1],inactive
same,Potency,[2],inactive
COc1cc(OC)cc(N2CCN(C(=S)Nc3cc(C)cc(C)n3)CC2)c1,Potency,[1],inactive
same,Potency,[2],inactive
CC(Nc1ccc([S+](=O)([O-])Nc2nccs2)cc1)c1ccccc1 (centres undefined),Potency,[1],inactive
same,Potency,[2],inactive
CCCn1c(C)nc2c(N3CCCN(Cc4ccccc4)CC3)nc(C)nc21,Potency,[1],inactive
same,Potency,[2],inactive
CCOC(=O)C1CCN(C(=O)C(C)(C)NC(=O)Nc2cccc(C(=O)OC)c2)CC1,Potency,[1],inactive
same,Potency,[2],inactive
O=C(O)c1ccc(-c2ccc3ncnc(NCc4nccs4)c3c2)o1,Potency,[1],inactive
same,Potency,[2],inactive
Cc1ccc(C(=O)NCC(=O)OC(C(=O)Nc2cc(C(F)(F)F)ccc2Cl)c2ccccc2)cc1 (centres undefined),Potency,[1],inactive
same,Potency,[2],inactive
O=C(O)c1ccc(CSc2nnc(-c3cccc(S(=O)(=O)NC4CCCC4)c3)n2-c2ccc(F)cc2)cc1,Potency,[1],inactive
same,Potency,[2],inactive
O=C(Nc1ncc(Cc2ccc(C(F)(F)F)cc2)s1)c1ccco1,Potency,[1],inactive
same,Potency,[2],inactive
Cn1cc(P(=O)(c2ccccc2)c2ccccc2)c2ccccc21,Potency,[1],inactive
same,Potency,[2],inactive
O=C(O)C1CCC(C(=O)Nc2ccc([S+](=O)([O-])Nc3nccs3)cc2)CC1 (centres undefined),Potency,[1],inactive
same,Potency,[2],inactive
CN1CCN(c2cccc(Nc3nn4c(=O)c5ccccc5nc4s3)c2)CC1,Potency,[1],inactive
same,Potency,[2],inactive
CC/C=C/CC1=C(CCCCC(CCC(=O)O)OC(C)=O)CCC1=O (centres undefined),Potency,[1],inactive
same,Potency,[2],inactive
Cc1cc2c(s1)c1cnn(Cc3c(F)cccc3F)c(=O)c1n2C,Potency,[1],inactive
same,Potency,[2],inactive
COc1ccc([S+](=O)([O-])Nc2ccc(-c3nc4ccccc4[nH]3)cc2)cc1OC,Potency,[1],inactive
same,Potency,[2],inactive
COc1cccc(NC(=S)N2CCN(c3ncc(C(F)(F)F)cc3Cl)CC2)n1,Potency,[1],inactive
same,Potency,[2],inactive
COc1ccc(C2=Nn3c(nnc3-c3ccccc3F)SC2)cc1OC1CCOC1 (centres undefined),Potency,[1],inactive
same,Potency,[2],inactive
CCCCNc1nc(C)nc2c1nc(-c1ccccc1)n2CCN1CCCC1,Potency,[1],inactive
same,Potency,[2],inactive
O=C(Cc1ccc2ccccc2c1)Nc1nnc(-c2ccncc2)s1,Potency,[1],inactive
same,Potency,[2],inactive
COCC(=O)NCCc1nc2ccccc2n1CCOc1ccc(C)cc1,Potency,[1],inactive
same,Potency,[2],inactive
O=C1c2ccccc2C(=O)N1c1nccs1,Potency,[1],inactive
same,Potency,[2],inactive
Cc1nc(NCc2ccccc2)c2nc(-c3ccccc3)n(C3CCN(Cc4ccccc4)C3)c2n1 (centres undefined),Potency,[1],inactive
same,Potency,[2],inactive
Cc1ccc(NS(=O)(=O)c2cc3c(cc2N(C)CCN(C)C)NC(=O)CC3)cc1C,Potency,[1],inactive
same,Potency,[2],inactive
Cc1cccc(-c2nnc(C)n2CCCn2ccnc2)c1N,Potency,[1],inactive
same,Potency,[2],inactive
COC(=O)c1ccccc1NC(=O)c1ccc(F)cc1,Potency,[1],inactive
same,Potency,[2],inactive
CCCCN(C)C(=O)Cn1nc(-c2cccc(C)c2)ccc1=O,Potency,[1],inactive
same,Potency,[2],inactive
Cc1ccsc1CNc1ncnc2ccc(-c3ccc4c(c3)OCO4)cc12,Potency,[1],inactive
same,Potency,[2],inactive
COc1cc2c(NC3CCN(C(C)C)CC3)nc(N3CCC(F)(F)CC3)nc2cc1OCCCN1CCCC1,Potency,[1],inactive
same,Potency,[2],inactive
O=C(Nc1nnc(-c2ccncc2)s1)Nc1ccc(Cl)cc1F,Potency,[1],inactive
same,Potency,[2],inactive
COc1ccc(-c2ccc3ncnc(NCc4cccs4)c3c2)cc1,Potency,[1],inactive
same,Potency,[2],inactive
COc1ccc(-c2nnc3n2N=C(c2ccccc2OC)CS3)cc1,Potency,[1],inactive
same,Potency,[2],inactive
CCCn1c(-c2ccc(F)cc2)nc2c(N3CCN(C)CC3)nc(C)nc21,Potency,[1],inactive
same,Potency,[2],inactive
Cc1ccc(C)n1-c1cccc(-c2nn[nH]n2)c1,Potency,[1],inactive
same,Potency,[2],inactive
CC(C)(C)N=Cc1c(-c2ccccc2)no[n+]1[O-],Potency,[1],inactive
same,Potency,[2],inactive
N#Cc1ccc(-c2ccc(NC(=O)c3cccs3)cn2)cc1,Potency,[1],inactive
same,Potency,[2],inactive
Cc1ccc(-c2csc(NC(=O)c3ccncc3NS(=O)(=O)c3ccc(C)cc3)n2)cc1,Potency,[1],inactive
same,Potency,[2],inactive
COc1ccc(C(=O)OCC#CCSc2nnc(-c3cccc4ccccc34)o2)cc1,Potency,[1],inactive
same,Potency,[2],inactive
